Assay [1] in a line: Quantitative High-Throughput drug screen in 47 multiple myeloma cell lines against the NCATS MIPE library collection: Karpas620_DSMZ cell viability assay (AID 1918959). Further: nearly all actives have a fitted effect of over 30% in size. Further: potency means the concentration at half of the fitted maximal effect. Summed up:
(§1)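 We plated 500 myeloma cells per well, pinned in MIPE 4.0 compounds, and incubated for 48 hours at 37C. ATP was then quantified with CellTiter-Glo, with DMSO and media-only wells defining 100% and 0%.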

A short description of assay [2]: Quantitative High-Throughput drug screen in 47 multiple myeloma cell lines against the NCATS MIPE library collection: KMM1_JCRB cell viability assay (AID 1918960). Further: nearly all actives have a fitted effect of over 30% in size. Further: potency means the concentration at half of the fitted maximal effect. In a few lines: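 Cell viability inhibition in this qHTS is measured via ATP content (CellTiter-Glo) after 48 h drug exposure at 37 °C. Wells hold 500 cells; DMSO-treated wells define 100% and medium-only wells 0%.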

A short description of assay [3]: Quantitative High-Throughput drug screen in 47 multiple myeloma cell lines against the NCATS MIPE library collection: Karpas417_ECACC cell viability assay (AID 1918961). Further: potency means the concentration at half of the fitted maximal effect. The note with it: Karpas417 myeloma viability, CellTiter-Glo ATP luminescence, 48 h; viability (% of DMSO): at 45.8 µM (top of the series). In a few lines:
(§2)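 Viability readout: CellTiter-Glo luminescence following 5 min room-temperature incubation with reagent. Prior exposure: 48 h, 37C, humidified 5% CO2, 500 cells per well.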
For orientation: ATP-based viability assays read luminescence as a measure of living cells.

The nature of assay [4]: Quantitative High-Throughput drug screen in 47 multiple myeloma cell lines against the NCATS MIPE library collection: JIM3_ECACC cell viability assay (AID 1918963; further: nearly all actives have a fitted effect of over 35% in size; further: potency means the concentration at half of the fitted maximal effect). In a few lines: as §1
Assay [5] can be described thus: Quantitative High-Throughput drug screen in 47 multiple myeloma cell lines against the NCATS MIPE library collection: JIM1_ECACC cell viability assay (AID 1918964; further: potency means the concentration at half of the fitted maximal effect). In a few lines:
(§3)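 Inhibition of cell viability is measured here. Each line was plated at 500 cells per well, treated with MIPE 4.0 drugs, kept 48 hours at 37C, then assayed for ATP content by CellTiter-Glo luminescence.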

A short description of assay [6]: Quantitative High-Throughput drug screen in 47 multiple myeloma cell lines against the NCATS MIPE library collection: INA6_PLB cell viability assay (AID 1918965; further: nearly all actives have a fitted effect of over 55% in size; further: potency means the concentration at half of the fitted maximal effect). In a few lines: as §2
The nature of assay [7]: Quantitative High-Throughput drug screen in 47 multiple myeloma cell lines against the NCATS MIPE library collection: JJN3_DSMZ cell viability assay (AID 1918966; further: nearly all actives have a fitted effect of over 50% in size; further: potency means the concentration at half of the fitted maximal effect). Summed up: as §3
Assay [8] in a line: Quantitative High-Throughput drug screen in 47 multiple myeloma cell lines against the NCATS MIPE library collection: H1112_PLB cell viability assay (AID 1918967; further: nearly all actives have a fitted effect of over 30% in size; further: potency means the concentration at half of the fitted maximal effect). In a few lines:
as §3

Assay [9] is described as follows: Quantitative High-Throughput drug screen in 47 multiple myeloma cell lines against the NCATS MIPE library collection: Karpas25_ECACC cell viability assay (AID 1918968; further: nearly all actives have a fitted effect of over 35% in size; further: potency means the concentration at half of the fitted maximal effect). Summed up:
as §3

Assay [10] in a line: Quantitative High-Throughput drug screen in 47 multiple myeloma cell lines against the NCATS MIPE library collection: KMS27_JCRB cell viability assay (AID 1918970). Further: nearly all actives have a fitted effect of over 30% in size. Further: potency means the concentration at half of the fitted maximal effect. The note with it: KMS27 myeloma cells, CellTiter-Glo ATP viability, 48 h; viability (% of DMSO): at 45.8 µM (top of the series). Summed up:
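KMS27_JCRB myeloma cells, 500 per well, exposed 48 h at 37 C, 5% CO2 to MIPE 4.0 compounds. Viability from ATP by CellTiter-Glo luminescence, normalized to DMSO (100%) and medium-only (0%) wells.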

Assay [11] in a line: Quantitative High-Throughput drug screen in 47 multiple myeloma cell lines against the NCATS MIPE library collection: KMS12BM_JCRB cell viability assay (AID 1918971). Further: potency means the concentration at half of the fitted maximal effect; nearly all actives have a fitted effect of over 35% in size. In a few lines: (§4)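 Relative luminescence from CellTiter-Glo served as the viability signal, referenced to DMSO-treated (100%) and cell-free medium (0%) controls. Treatment lasted 48 hours at 37C with 500 cells per well.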

Assay [12] can be described thus: Quantitative High-Throughput drug screen in 47 multiple myeloma cell lines against the NCATS MIPE library collection: KMS12PE_JCRB cell viability assay (AID 1918972). Further: nearly all actives have a fitted effect of over 30% in size. Further: potency means the concentration at half of the fitted maximal effect. Summed up:
as §2

The nature of assay [13]: Quantitative High-Throughput drug screen in 47 multiple myeloma cell lines against the NCATS MIPE library collection: KMS26_JCRB cell viability assay (AID 1918975). Further: nearly all actives have a fitted effect of over 45% in size. Further: potency means the concentration at half of the fitted maximal effect. Summed up:
as §4

A short description of assay [14]: Quantitative High-Throughput drug screen in 47 multiple myeloma cell lines against the NCATS MIPE library collection: MMM1_PLB cell viability assay (AID 1918976). Further: potency means the concentration at half of the fitted maximal effect; nearly all actives have a fitted effect of over 35% in size. In a few lines: (§5)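 Cells were exposed to library compounds for 48 hours, after which ATP was measured by CellTiter-Glo. Signal was taken as median relative luminescence units.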
The nature of assay [15]: Quantitative High-Throughput drug screen in 47 multiple myeloma cell lines against the NCATS MIPE library collection: MOLP8_DSMZ cell viability assay (AID 1918977). Further: nearly all actives have a fitted effect of over 45% in size. Further: potency means the concentration at half of the fitted maximal effect. Summed up: as §5
Assay [16] can be described thus: Quantitative High-Throughput drug screen in 47 multiple myeloma cell lines against the NCATS MIPE library collection: NCIH929_DSMZ cell viability assay (AID 1918978). Further: nearly all actives have a fitted effect of over 35% in size. Further: potency means the concentration at half of the fitted maximal effect. In a few lines: as §5
The nature of assay [17]: Quantitative High-Throughput drug screen in 47 multiple myeloma cell lines against the NCATS MIPE library collection: OCIMY1_PLB cell viability assay (AID 1918979). Further: nearly all actives have a fitted effect of over 35% in size. Further: potency means the concentration at half of the fitted maximal effect. Summed up: as §5
Assay [18] can be described thus: Quantitative High-Throughput drug screen in 47 multiple myeloma cell lines against the NCATS MIPE library collection: KHM11_PLB cell viability assay (AID 1918962). Summed up:
as §1

A short description of assay [19]: Quantitative High-Throughput drug screen in 47 multiple myeloma cell lines against the NCATS MIPE library collection: KMS20_JCRB cell viability assay (AID 1918973). Further: nearly all actives have a fitted effect of over 45% in size. Summed up:
as §3

Inconclusive results are not listed. Calls of active or inactive are those of the source. The call rests on the fitted dose curve; in most records, active means well fitted curve in the direction sought with a large enough effect; inconclusive means small, poorly fitted or top-dose-only effect, or another doubt; inactive means no such curve, though single readings can be large; an effect the other way counts as inactive or inconclusive.

From PubChem BioAssay (NCATS) come the findings set out here.

Take `COc1ccc2c(c1OC)C(=O)OC2[C@H]1c2c(cc3c(c2OC)OCO3)CCN1C` (stereo partly drawn): the Potency in [1] is 0.0264 µM (active); in [2], 0.148 µM (active); in assay [3] it was 2.09 µM (active); in [4], 0.0833 µM (active); in assay [5], 0.001 µM (active); in [6], 0.0526 µM (active). For the same molecule, the Potency in assay [7] is 5.26 µM (active); in [8], 0.235 µM (active); in assay [9] it was 0.235 µM (active); in assay [10] it was 0.132 µM (active); in assay [11], 0.0418 µM (active); in assay [12] it was 0.105 µM (active). For the same molecule, the Potency in [13] is 3.32 µM (active); in assay [14], 2.64 µM (active); in assay [15], 6.62 µM (active); in assay [16], 1.87 µM (active).
Consider `CCOC(=O)[C@@H](N)Cc1ccc(-c2cc(O[C@H](c3ccc(Cl)cc3-n3ccc(C)n3)C(F)(F)F)nc(N)n2)cc1`, for which the Potency in [1] was 9.35 µM (active); in assay [2] it was 11.8 µM (active); in [3], 9.35 µM (active); in assay [4], 20.9 µM (active); in assay [5], 6.62 µM (active); in [6] it was 23.5 µM (active). Moreover, the Potency in assay [7] is 18.7 µM (active); in assay [8] it was 10.5 µM (active); in assay [9], 18.7 µM (active); in assay [10], 10.5 µM (active); in assay [11] it was 20.9 µM (active); in assay [14], 11.8 µM (active). Further, the Potency is 11.8 µM (active) in assay [15], 18.7 µM (active) in [16] and 18.7 µM (active) in assay [17].
For the molecule `COC1=C(OC)C(=O)C(CC=C(C)CCC=C(C)CCC=C(C)CCC=C(C)CCC=C(C)CCC=C(C)CCC=C(C)CCC=C(C)CCC=C(C)CCC=C(C)C)=C(C)C1=O`, the Potency result in assay [1], in assay [2], in assay [3], in assay [4], in [6] and in assay [8] was “inactive” in each case. Further, the Potency result in [9], in [10], in assay [12], in [13], in assay [15] and in [16] was “inactive” each time.
Take `O=C(C[C@@H]1CC=CCCC(=O)O[C@H](c2ccccc2)CNC1=O)NCc1ccc(Cl)cc1`: the Potency result in assay [1], in assay [2], in [7], in assay [9], in assay [13] and in assay [15] was “inactive” in each case. Also, in [17], the Potency entry is “inactive”. Also, the viability (% of DMSO) in assay [3] was 118% (active). Moreover, the Potency in assay [18] is 2.64 µM (active); in assay [8] it was 4.69 µM (active).
For `O=C(c1ccc(F)cc1)N1CCC[C@H](c2nc(-c3ccc(F)cc3)no2)C1`, the Potency result in assay [1], in [2], in assay [3], in [5], in assay [7] and in assay [8] was “inactive” each time. Further, the Potency result in [9], in assay [12], in assay [19], in assay [13], in assay [15] and in assay [16] was “inactive” in each case. Also, the Potency result in assay [17] was “inactive”.
`COc1ccc(C(C)=O)c(O)c1`: the Potency entry in assay [1], in [2], in [4], in [5], in [6] and in assay [7] was “inactive” throughout. Also, the Potency result in assay [8], in assay [12], in [19], in assay [15] and in [16] was “inactive” throughout. Moreover, the Potency in assay [3] was 0.418 µM (active).
